Source: PubChem
An excerpt weighted towards active compounds, which were near 3.5% of everything screened.
KDM4E inh – qHTS Assay for Inhibitors of Human Jumonji Domain Containing 2E (JMJD2E). Lysine-specific demethylase 4E (Homo sapiens), B2RXH2. JMJD2E catalytic domain, FDH-coupled NADH fluorescence (FDH is formaldehyde dehydrogenase). Potency, µM (highest dose often 57.1 µM), actives largely listed as inhibitors. hit rate 1.6% among 230,000. AID 2147, 2009; active means well fitted inhibition curve with a large enough effect, not every such curve was filed as active; inconclusive means small, poorly fitted or top-dose-only effect, or another doubt; inactive means no such curve, though single readings can be large or run the other way; further: nearly all actives have a fitted effect of over 50% in size
TexasRed fluor – Total Fluorescence Counterscreen for Inhibitors of the Interaction of Thyroid Hormone Receptor and Steroid Receptor Coregulator 2. TRb/SRC2 Texas Red total fluorescence interference. Potency, µM (titrated, usually from 106 µM). hit rate 0.29% among 280,000. AID 1479, 2009; active means well fitted curve in either direction with a large enough effect; inconclusive means small, poorly fitted or top-dose-only effect
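Human TRβ ligand-binding domain (0.6 uM) and Texas Red SRC2 peptide (20 nM) in Tris buffer with 1 uM T3 and 5% DMSO were incubated with pinned compound for 5 hr at ambient temperature. Total fluorescence was computed as S + 2P (555/632 nm).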
Tau fibril FP – qHTS for Inhibitors of Tau Fibril Formation, Fluorescence Polarization. Microtubule-associated protein tau (Homo sapiens), P10636. K18 P301L tau heparin fibrillization, Alexa594 FP, 6 h. Potency, µM (top dose mostly 57.7 µM), usual class: inhibitors. hit rate 0.39% among 280,000. AID 1468, 2008; further: nearly all actives have a fitted effect of over 55% in size
Target sequence (P10636 561-689 P618L limits assumed): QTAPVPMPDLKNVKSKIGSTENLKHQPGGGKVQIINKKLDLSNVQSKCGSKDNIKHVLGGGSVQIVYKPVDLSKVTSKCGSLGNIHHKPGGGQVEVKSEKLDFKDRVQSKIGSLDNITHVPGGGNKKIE
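Read-out: fluorescence polarization of Alexa 594-labeled tau (0.24 uM), 555 nm excitation, 632 nm emission. Mixtures held 15 uM unlabeled K18 P301L, compound and 20 uM heparin, pH 7 acetate buffer, incubated 6 hr at 37 C.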
Tau fluor cs – Counterscreen qHTS for Inhibitors of Tau Fibril Formation, Fluorescence Polarization; tau K18 P301L Alexa594 fluorescence, heparin fibrillization; Potency, µM (top dose mostly 57.7 µM); hit rate 0.93% among 280,000; further: nearly all actives have a fitted effect of over 55% in size
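Human K18 P301L tau (15 uM unlabeled plus 0.24 uM Alexa 594-labeled, final) in 100 mM sodium acetate pH 7 was mixed with compound and 20 uM heparin and incubated 6 hr at 37 C.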
Tau fibril ThT – qHTS for Inhibitors of Tau Fibril Formation, Thioflavin T Binding; recombinant tau K18 P301L, heparin-induced fibrillization, ThT fluorescence; Potency, µM (doses to about 57.4 µM), most hits filed as inhibitors; hit rate 2.1% among 270,000; further: nearly all actives have a fitted effect of over 55% in size
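ThT emission at 510 nm, taken 1 hr after adding 30 uM dye, quantifies aggregates formed when 20 uM heparin acts on human tau K18 P301L for 6 hr at 37 C.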
TRb-SRC2 inh – qHTS for Inhibitors of the Interaction of Thyroid Hormone Receptor and Steroid Receptor Coregulator 2; TRbeta-SRC2 peptide binding, fluorescence polarization; receptor liganded with 1 µM T3; Potency, µM (titrated, usually from 106 µM), actives largely listed as inhibitors; hit rate 0.065% among 280,000; AID 1469, 2008; further: nearly all actives have a fitted effect of over 50% in size
Target sequence (P10828 whole entry, looked up): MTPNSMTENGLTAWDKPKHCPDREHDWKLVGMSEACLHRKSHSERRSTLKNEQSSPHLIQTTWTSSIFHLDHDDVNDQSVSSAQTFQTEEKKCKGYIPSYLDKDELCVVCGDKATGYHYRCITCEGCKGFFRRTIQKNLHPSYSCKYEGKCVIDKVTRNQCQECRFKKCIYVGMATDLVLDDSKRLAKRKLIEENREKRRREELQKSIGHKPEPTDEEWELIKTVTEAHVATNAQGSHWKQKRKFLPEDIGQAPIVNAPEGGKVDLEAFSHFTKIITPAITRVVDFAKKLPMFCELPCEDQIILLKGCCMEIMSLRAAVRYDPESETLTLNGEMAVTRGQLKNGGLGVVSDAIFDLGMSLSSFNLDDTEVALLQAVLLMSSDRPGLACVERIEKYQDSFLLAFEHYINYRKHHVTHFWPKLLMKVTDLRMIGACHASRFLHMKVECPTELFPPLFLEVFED
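Binding of a 20-amino-acid Texas Red SRC2 peptide (20 nM) to TRb ligand-binding domain (0.6 uM) with agonist T3 at 1 uM was followed by fluorescence polarization after a 5 hr room-temperature incubation.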
Large screens that a line does not name were inactive; ! = not confirmed by another sample; [ ] = another dose, or the depositor's remark. Unless noted, the call rests on the fitted dose curve; in most records, active means well fitted curve in the direction sought with a large enough effect; inconclusive means small, poorly fitted or top-dose-only effect, or another doubt; inactive means no such curve, though single readings can be large; an effect the other way counts as inactive or inconclusive.

CC(=O)Nc1ccc2nc(SCCOc3ccccc3Cl)sc2c1	Tau fibril FP 11µM, Tau fluor cs 11µM[quencher], Tau fibril ThT inconclusive (no result: KDM4E inh)
O=C(c1ccco1)c1coc2c1cc(O)c1ccccc12	Tau fluor cs inconclusive, Tau fibril ThT 3.5µM
O=C(Nc1ccc(S(=O)(=O)N2CCCCC2)cc1)c1ccccc1Cl	none
COc1cccc([C@@H]2Oc3ccc(OC)cc3/C(=N/OC[C@@H](O)COCc3ccco3)[C@@H]2O)c1	none (no result: KDM4E inh)
Cc1ccc(-c2noc(C(C)NS(=O)(=O)c3ccc(C)cc3)n2)cc1 (stereo unspecified)	none (no result: KDM4E inh)
Cc1c(C(=O)OC2CCCCC2)[nH]c2c1C(=O)CC(c1ccc(F)cc1)C2 (stereo unspecified)	TexasRed fluor inconclusive (no result: KDM4E inh)
CCOC(=O)N1CCN(S(=O)(=O)c2ccc([N+](=O)[O-])cc2)CC1	none
Cc1ccc(N=C2NC(=O)S/C2=C\c2ccco2)cc1	none
CCCSc1nnc(-c2ccccc2NC(=O)CC)c(=O)[nH]1	none
Cc1ccc(CNC(=O)c2nn(C)c(C)c2[N+](=O)[O-])cc1	none
CCOC(=O)c1ccccc1NC(=O)N1CC(C)Oc2ccc(C)cc21 (stereo unspecified)	Tau fibril FP inconclusive, Tau fluor cs 2.8µM[quencher] (no result: KDM4E inh)
CC(=O)c1ccccn1	none (no result: KDM4E inh, Tau fibril FP, Tau fluor cs, Tau fibril ThT)
Nc1nn(-c2ccccc2)c(N)c1N=Nc1ccc2c(c1)OCO2	Tau fluor cs inconclusive, Tau fibril ThT 1.78µM
CC1CCN(S(=O)(=O)c2nnc(NC(=O)c3ccc(C(C)C)cc3)s2)CC1	Tau fibril FP inconclusive, Tau fluor cs inconclusive, Tau fibril ThT 2.82µM (no result: KDM4E inh)
O=C(Nc1cc2c(cc1C(=O)c1ccccc1Br)OCCO2)c1ccccc1	Tau fibril FP inconclusive, Tau fluor cs inconclusive (no result: KDM4E inh)
Cc1cc(C)nc(SCc2cc(=O)c(OC(=O)c3ccc(Br)o3)co2)n1	Tau fibril ThT inconclusive
Cc1ccc(O)c(N=CC2=C(O)c3ccccc3C2=O)c1	Tau fibril FP inconclusive, Tau fluor cs inconclusive, Tau fibril ThT 25.1µM
Cc1cc(C)cc(NC(=O)CN(C)S(=O)(=O)c2ccc3[nH]c4c(c3c2)CCCC4)c1	Tau fluor cs 4.5µM[quencher] (no result: KDM4E inh)
O=S1(=O)C=C(Sc2nc3ccccc3s2)c2ccccc21	KDM4E inh inconclusive, Tau fibril FP inconclusive, Tau fibril ThT 10µM
COc1ccc2c(c1)oc(=O)c1c3ccccc3[nH]c21	none
CCOC(=O)CN1C(=O)S/C(=C/C=C/c2ccc(N(C)C)cc2)C1=O	TexasRed fluor inconclusive, Tau fibril FP inconclusive, Tau fibril ThT 2.2µM, TRb-SRC2 inh inconclusive
CCC(=O)N1CCc2cc(CNC(=O)c3ccc(OC)cc3)ccc21	TexasRed fluor inconclusive (no result: KDM4E inh)
COc1ccc(-c2csc(-c3[nH]cnc3N)n2)cc1	Tau fluor cs 15.8µM[quencher], Tau fibril ThT 11.2µM
Cc1ccc(SCc2[nH]nc3c2C(c2ccco2)C(C#N)=C(N)O3)cc1 (stereo unspecified)	KDM4E inh inconclusive, Tau fibril FP inconclusive, Tau fluor cs inconclusive, Tau fibril ThT 20µM
Cc1ccc2ccccc2c1NC(=O)Cn1nnc(-c2cccnc2)n1	none
COc1ccc(N2CCC(CNC(=S)Nc3cccc(C)c3)C2)cc1 (stereo unspecified)	KDM4E inh inconclusive, Tau fluor cs 14µM[quencher], Tau fibril ThT inconclusive
CC(C)(C)C(=O)Cn1c(=O)n(CCCCCC(=O)NCc2ccccc2Cl)c(=O)c2sccc21	none (no result: KDM4E inh)
CCOC(=O)/C(C#N)=C1\SS/C(=C(/C#N)C(=O)OCC)S1	KDM4E inh inconclusive, Tau fibril FP 6.31µM, Tau fibril ThT 2.82µM
Cc1cc(OCc2ccccc2)ccc1/C(O)=C1/C(=O)C(=O)N(Cc2cccnc2)C1c1ccncc1 (stereo unspecified)	none
Cc1cc(Nc2cccc(Cl)c2)nc2ccc(NC(=O)Cc3cccc(C(F)(F)F)c3)cc12	Tau fibril FP inconclusive, Tau fluor cs 3.98µM[quencher], Tau fibril ThT inconclusive (no result: KDM4E inh)
Cc1[nH]n(-c2ccccc2)c(=O)c1N=Nc1cccc(S(=O)(=O)N2CCOCC2)c1	Tau fibril ThT inconclusive
Cc1cc(C(=O)N/N=C/c2cc([N+](=O)[O-])ccc2O)c2ccccc2n1	KDM4E inh 28.2µM, Tau fibril ThT inconclusive
CCN(CC)CCNC(=O)c1ccc(NC(=O)c2cn(-c3ccccc3)nc2-c2cccs2)cc1	KDM4E inh inconclusive, Tau fibril FP 10µM, Tau fluor cs inconclusive
COc1ccc(C(=O)COC(=O)c2ccccc2NS(=O)(=O)c2ccc(O)c([N+](=O)[O-])c2)cc1	Tau fibril ThT 16µM
CCOc1ccc(NC(=O)CN(C)S(=O)(=O)c2ccc3[nH]c4c(c3c2)CCCC4)cc1	Tau fluor cs 14µM[quencher] (no result: KDM4E inh)
COc1ccc(-n2c(NC(=O)c3ccc(Br)o3)c(C#N)c3nc4ccccc4nc32)cc1	KDM4E inh inconclusive, Tau fluor cs inconclusive, Tau fibril ThT 14.1µM
CNc1nc(-c2c[nH]c3ccccc23)cs1	KDM4E inh inconclusive, TexasRed fluor inconclusive, Tau fibril FP inconclusive, Tau fluor cs 28.2µM[quencher], Tau fibril ThT 25.1µM
O=[N+]([O-])c1ccc(N2CCCC2)cc1N1CCCC1	Tau fibril ThT 18µM
CCCOc1ccccc1C1C(C(=O)Nc2ccccc2)=C(C)Nc2nnnn21 (stereo unspecified)	TexasRed fluor 0.1µM[quencher] (no result: KDM4E inh)
CC(C)C(=O)NC(c1cccs1)c1cc([N+](=O)[O-])c2cccnc2c1O (stereo unspecified)	Tau fibril ThT 14µM
O=C(NCc1ccccn1)c1cc(-c2ccc(Cl)cc2)nc2ccccc12	KDM4E inh inconclusive
Fc1ccc(-n2ncc3c(Nc4ccc5c(c4)OCCO5)ncnc32)cc1	Tau fluor cs 11.2µM[quencher], Tau fibril ThT inconclusive (no result: KDM4E inh)
CN(C)S(=O)(=O)c1cccc(C(=O)OCC(=O)NC2CCCc3ccccc32)c1 (stereo unspecified)	none
NC(=O)CSc1cn(Cc2cccc(F)c2)c2ccccc12	none
CCOc1nc(Nc2ccc(OC)c(Cl)c2)nc(N2CCN(c3ccc(OC)cc3)CC2)n1	Tau fibril FP inconclusive, Tau fluor cs inconclusive, Tau fibril ThT inconclusive
CCC(C)c1ccc2oc(-c3ccc(NC(=O)Cn4cnc5c(=O)n(C)c(=O)n(C)c54)cc3)nc2c1 (stereo unspecified)	KDM4E inh inconclusive
O=C(c1cnc2c(c1)COc1ccc(Cl)cc1-2)c1ccccc1O	TexasRed fluor 7.94µM![quencher], Tau fibril FP inconclusive
Cc1cc(O)c(C=O)c2c1C(=O)Oc1c(CO)c(O)c3c(c1O2)C(O)OC3=O (stereo unspecified)	KDM4E inh 20µM, TexasRed fluor 11µM[quencher], Tau fibril FP 16µM, Tau fluor cs inconclusive, Tau fibril ThT inconclusive, TRb-SRC2 inh inconclusive
COc1cc(NC2CCCCC2O)c2nc(-c3ccc(Cl)cc3)ccc2c1 (stereo unspecified)	KDM4E inh 22µM, Tau fibril FP inconclusive, Tau fluor cs inconclusive, Tau fibril ThT inconclusive
Cc1ccc(SCc2[nH]nc3c2C(c2ccc(C)o2)C(C#N)=C(N)O3)cc1 (stereo unspecified)	KDM4E inh inconclusive, Tau fibril FP inconclusive, Tau fluor cs inconclusive, Tau fibril ThT 14.1µM
